Screens as filed in PubChem.
HCV inh: qHTS Assay for Inhibitors of Hepatitis C Virus (HCV); 3.4% of 340,000 active; Potency, µM (doses to about 41.8 µM), without a hit: top-dose activity change, negative = inhibition, most hits filed as inhibitors; Huh7.5.1 HCVcc-Cre infection, luciferase reporter, 44 h; further: potency means the concentration at half of the fitted maximal effect; on the % scale 0 is the no-effect control and ±100 the full control effect
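Infectious HCV cell culture screen: compound-treated cells (1,000/well, pre-plated 4 h) are infected with HCVcc-Cre at roughly 0.5 moi and grown 44 h. Infection is quantified by luciferase signal after 15 min substrate incubation at room temperature.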
SARS PLpro yeast: qHTS of Yeast-based Assay for SARS-CoV PLP; S. cerevisiae expressing SARS-CoV PLpro, growth rescue; Potency, µM (top dose mostly 32.9 µM), inactives show top-dose activity, positive = growth rescue, usual class: activators; 0.19% of 330,000 active; AID 485353, 2010; calls by dose curve; further: potency means the concentration at half of the fitted maximal effect; 0% is about no effect; nearly all actives have a fitted effect of over 55% in size
Sm TGR inh: qHTS Assay for the Inhibitors of Schistosoma Mansoni Peroxiredoxins | 3% of 360,000 active | Potency, µM (doses to about 114 µM), without a hit: top-dose activity change, negative = inhibition, most hits filed as inhibitors | AID 485364, 2010 | purified TGR, DTNB reduction, TNB absorbance 405 nm; further: potency means the concentration at half of the fitted maximal effect; on the % scale 0 is the no-effect control and ±100 the full control effect; nearly all actives have a fitted effect of over 60% in size
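Kinetic colorimetric format: TGR-catalysed, NADPH-driven DTNB reduction monitored via TNB absorbance. Enzyme dispensed at 20 nM; compound exposure 15 min at room temperature before reaction start.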
HCMV inh: qHTS Assay for inhibitors of the human cytomegalovirus (HCMV). HFF cells, HCMV-luciferase reporter, 72 h; stronger effect = lower value. activity change, negative = inhibition, % at 57.5 µM. 4.5% of 410,000 active; in the data active means activity change below about -60%; inconclusive means no clear call, values can overlap the other calls; inactive means above about -39%; further: on the % scale 0 is the no-effect control and ±100 the full control effect
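Screen run at 2 compound doses on HFFs infected with reporter HCMV, MOI 1 PFU/cell. Luciferase activity from cell lysates at 72 h post infection gave inhibition relative to buffer-only and Salinomycin wells.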
Pf growth 48h: Primary qHTS for delayed death inhibitors of the malarial parasite plastid, 48 hour incubation; P. falciparum luciferase growth in erythrocytes, 48 h; Potency, µM (doses to about 28.7 µM), inactives show at the top dose activity change, negative = inhibition, hits mostly inhibitors; 5.9% of 310,000 active; further: potency means the concentration at half of the fitted maximal effect; on the % scale 0 is the no-effect control and ±100 the full control effect
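Compounds are pin-transferred into medium, infected erythrocytes (2% hematocrit, 0.1% parasitemia final) are added, and plates sit one parasite generation at 37 C in 5% CO2. Detection reagent is then added and luminescence measured.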
Pf growth 96h: Primary qHTS for delayed death inhibitors of the malarial parasite plastid, 96 hour incubation; P. falciparum luciferase reporter growth, 96 h; Potency, µM (series often up to 28.7 µM), without a hit: at the highest dose activity change, negative = inhibition, usual class: inhibitors; 6.9% of 320,000 active; AID 504834, 2011; further: potency means the concentration at half of the fitted maximal effect; on the % scale 0 is the no-effect control and ±100 the full control effect
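Readout is luminescence from an integrated firefly luciferase in P. falciparum. Red cells, 2% hematocrit and 0.05% parasitemia final, were cultured with compound through two parasite generations (96 hours) at 37 C, 5% CO2.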
An asterisk follows results filed as active; [ ] = remark or other dose. A selection: hits, their analogues and other compounds. The true share with any hit is near 15%. Unless noted, the call rests on the fitted dose curve; in most records, active means well fitted curve in the direction sought with a large enough effect; inconclusive means small, poorly fitted or top-dose-only effect, or another doubt; inactive means no such curve, though single readings can be large; an effect the other way counts as inactive or inconclusive.

Screening CCOc1ccccc1-c1cc(C(=O)N/N=C/c2ccc3c(c2)OCO3)c2ccccc2n1 returned HCV inh -4%, SARS PLpro yeast 2%, Sm TGR inh 1%, HCMV inh 7 and Pf growth 48h 2.3µM*.
`COC(=O)C(Cc1c[nH]c2ccccc12)NC(=O)c1cc(-c2ccc(OC)c(OC)c2)oc1C` (stereo not drawn) gave HCV inh 10µM*, SARS PLpro yeast -13%, Sm TGR inh -26%, HCMV inh 43, Pf growth 48h 2.9µM* and Pf growth 96h inconclusive.
For COc1cccc(OC)c1C(=O)OCC(=O)NCc1ccco1 the results were HCV inh 14%, SARS PLpro yeast 22%, Sm TGR inh 50µM*, HCMV inh -11, Pf growth 48h 7% and Pf growth 96h 15%.
CCN(CC)c1ccc2nc3c(=O)n(C)c(=O)n(C)c3nc2c1 was read as Sm TGR inh inconclusive and HCMV inh -24.
For COc1cc(C(=O)c2cocc2C(=O)c2ccc3c(c2)OCO3)cc(OC)c1OC the results were HCV inh -33%, SARS PLpro yeast -1%, Sm TGR inh 3%, HCMV inh 7, Pf growth 48h inconclusive and Pf growth 96h -5%.
Screening O=[N+]([O-])c1ccc(N2CCN(C(=S)NC3CCCCC3)CC2)cc1 returned HCV inh -24%, SARS PLpro yeast -9%, Sm TGR inh 8%, HCMV inh inconclusive, Pf growth 48h 0.52µM* and Pf growth 96h 121%.
For COc1ccc(-c2[nH]ncc2/C=C(/C#N)C(=O)NC2CCCCC2)cc1 the results were HCV inh 13µM*, SARS PLpro yeast 2%, Sm TGR inh 17%, HCMV inh -34 and Pf growth 96h 7.4µM*.
`Cc1ccc(Cn2nnc3c(=O)n(CC(=O)OCc4ccccc4)cnc32)cc1` gave HCV inh 15%, SARS PLpro yeast 9%, Sm TGR inh -20%, HCMV inh 38, Pf growth 48h -12% and Pf growth 96h inconclusive.
For COc1cc(CNC(C)(C)C)cc(Br)c1OCc1cccs1 the results were HCV inh 20µM*, SARS PLpro yeast 30%, Sm TGR inh 1%, HCMV inh inconclusive, Pf growth 48h inconclusive and Pf growth 96h 19%.
CCC1CCCCN1S(=O)(=O)c1ccc(NC(=O)C2CCCO2)cc1 (stereo not drawn) was read as HCV inh 12%, SARS PLpro yeast 2%, Sm TGR inh -13%, HCMV inh -4, Pf growth 48h -16% and Pf growth 96h 39%.
`COc1cc2cc(C(=O)Nc3ccc4c(c3)OCCO4)[nH]c2cc1OC` gave HCV inh inconclusive, SARS PLpro yeast 6%, Sm TGR inh -6%, HCMV inh -68*, Pf growth 48h -1% and Pf growth 96h -12%.
For O=C(c1ccc(Br)cc1)C1CCc2occc2C1=O (stereo not drawn) the results were HCV inh inconclusive, SARS PLpro yeast -4%, Sm TGR inh 56µM*, HCMV inh -12 and Pf growth 48h 9%.
Screening CCc1cc(=O)oc2c(C)c(OS(C)(=O)=O)ccc12 returned HCV inh 13% and HCMV inh 38.
Screening CC(=O)n1cc([C@H]2C=C(C(=O)NCc3ccccc3)O[C@@H](OCCCCO)C2)c2ccccc21 returned HCV inh -20%, SARS PLpro yeast -1%, Sm TGR inh inconclusive, HCMV inh -7, Pf growth 48h 5.9µM* and Pf growth 96h inconclusive.
For CC(=O)c1c(C)[nH]c(C(=O)CSc2ccc(F)cc2)c1C the results were HCV inh 13µM*, SARS PLpro yeast 0%, Sm TGR inh 3%, HCMV inh inconclusive, Pf growth 48h 91% and Pf growth 96h 117%.
Screening CC(C)(CNc1ccc(C(F)(F)F)cc1[N+](=O)[O-])N1CCOCC1 returned HCV inh -29%, SARS PLpro yeast -1%, Sm TGR inh 3%, HCMV inh -66*, Pf growth 48h 9.3µM* and Pf growth 96h 5.9µM*.
Screening CCCCNC(=O)c1nc(-c2cnc(C)cn2)oc1-c1ccc(Cl)cc1 returned HCMV inh -3.
CC(=O)NC(Cc1ccccc1)c1ccc2c(c1)OCCCO2 (stereo not drawn) was read as HCV inh -13%, SARS PLpro yeast -3%, Sm TGR inh 3%, HCMV inh 19, Pf growth 48h -7% and Pf growth 96h -14%.
Cc1ccc(-c2cn(-c3ccc(SC(F)F)cc3)c3[n+]2CCC3)cc1 was read as HCV inh inconclusive, SARS PLpro yeast -13%, Sm TGR inh -4%, HCMV inh -98*, Pf growth 48h 0.37µM* and Pf growth 96h inconclusive.
For Nc1nnc(SCCCC(=O)c2ccc(F)cc2)s1 the results were HCV inh -5%, SARS PLpro yeast -23%, Sm TGR inh -2%, HCMV inh 24, Pf growth 48h 31% and Pf growth 96h 6%.
CN(C)/C=C/C(=O)c1ccc(Br)cc1 was read as HCV inh 7%, SARS PLpro yeast -4%, HCMV inh inconclusive, Pf growth 48h 27% and Pf growth 96h 0%.
Screening COCCn1c(SCC(=O)NC2CCCCC2)nnc1-c1ccco1 returned HCV inh 1%, SARS PLpro yeast -3%, Sm TGR inh 9%, HCMV inh -33, Pf growth 48h 4% and Pf growth 96h -2%.
For Cc1nc2oc3c(NCc4ccccc4)ncnc3c2c2c1COC(C)(C)C2 the results were HCV inh -30%, SARS PLpro yeast 12%, Sm TGR inh 10%, HCMV inh -28, Pf growth 48h 12µM* and Pf growth 96h inconclusive.
Cc1cc(C)c2nc(Cl)c(Cl)nc2c1 was read as HCV inh -5%, SARS PLpro yeast 1%, Sm TGR inh 5%, HCMV inh -2, Pf growth 48h 5% and Pf growth 96h 16%.
Screening COc1ccccc1C(=O)NNC(=O)c1cccc(O)c1 returned HCV inh 15%, SARS PLpro yeast -2%, Sm TGR inh 15%, HCMV inh 113, Pf growth 48h 163% and Pf growth 96h 6.6µM*.
Screening Cn1nc(C(=O)Nc2cccc(S(=O)(=O)N3CCCC3)c2)c2ccccc2c1=O returned HCV inh inconclusive, SARS PLpro yeast -4%, Sm TGR inh -5%, HCMV inh 122, Pf growth 48h 8.3µM* and Pf growth 96h 9.3µM*.
